The record followed here is PubChem BioAssay (Tox21).

A short description of assay [1]: qHTS assay for small molecule agonists of the p53 signaling pathway (AID 651631; calls by dose curve; note: nearly all actives have a fitted effect of over 15% in size; note: potency is the fitted concentration of half-maximal effect). The gist of the method: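 Fluorescence intensity from cleaved LiveBLAzer B/G substrate (2 h, room temperature) served as the signal. Beforehand, HCT-116 reporter cells bearing p53 response elements were treated 16 h at 37 °C with DMSO-dissolved compounds.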
In general terms: qHTS replaces the single test concentration by a dilution series.

Assay [2] can be described thus: qHTS assay for small molecules that induce genotoxicity in human embryonic kidney cells expressing luciferase-tagged ATAD5 (AID 651632). Note: nearly all actives have a fitted effect of over 15% in size. The gist of the method:
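Increased luciferase signal from ATAD5-tagged reporter cells indicates DNA-damage-driven ATAD5 induction. HEK293T cells are treated for 16 hr at 37C before detection with Amplite.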

A short description of assay [3]: qHTS assay for small molecule agonists of the p53 signaling pathway - cell viability (AID 651633; calls by dose curve; note: nearly all actives have a fitted effect of over 30% in size; note: potency is the fitted concentration of half-maximal effect). The gist of the method: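 Viability counter-read: CellTiter-Glo luminescence (30 min, room temperature) in the same p53RE-bla plates. These plates had been exposed to compounds for 16 h at 37 C.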
Assay [4] is described as follows: qHTS assay for small molecules that induce genotoxicity in human embryonic kidney cells expressing luciferase-tagged ATAD5 - cell viability (AID 651634; calls by dose curve; note: nearly all actives have a fitted effect of over 25% in size). In short, it runs like this: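 Cytotoxicity counterscreen in HEK293T cells bearing an ATAD5-luciferase reporter: live-cell protease activity measured by CellTiter-Fluor fluorescence after 15.5 hr compound exposure.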

A short description of assay [5]: qHTS assay for small molecule disruptors of the mitochondrial membrane potential - cell viability (AID 720634; calls by dose curve;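 note: human HepG2 liver cancer cells; series mostly up to about 83 µM; nearly all actives have a fitted effect of over 20% in size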). In short, it runs like this:
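After overnight attachment at 37 C, HepG2 cells received compound or DMSO vehicle for 1 hr. Viability is then taken from ATP-driven luminescence following a 30 min room-temperature CellTiter-Glo step.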

Assay [6] in a line: qHTS assay for small molecule disruptors of the mitochondrial membrane potential (AID 720635). Note: potency is the fitted concentration of half-maximal effect. The gist of the method:
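Mitochondrial membrane potential tracked with Mito-MPS dye, red aggregates (ex 540/em 590 nm) against green monomers (ex 490/em 535 nm). Compound treatment 1 hr at 37C, dye 30 min in HepG2.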

The nature of assay [7]: qHTS assay to test for compound auto fluorescence at 590 nm (red) in HepG2 cells (AID 720674). The gist of the method: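 1 hr compound incubation on HepG2 cells, 37 C, 5% CO2; plate read ex 540 nm / em 590 nm; intensities reported as Rose Bengal sodium equivalents.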
Assay [8] can be described thus: qHTS assay to test for compound auto fluorescence at 535 nm (green) in HepG2 cells (AID 720675).
A short description of assay [9]: qHTS assay to test for compound auto fluorescence at 460 nm (blue) in HEK293 cells (AID 720678). In short, it runs like this: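 Intrinsic compound fluorescence is recorded in live HEK293 cultures after overnight incubation at 37C, 5% CO2, using excitation 405 nm and emission 460 nm. Values are referenced to triamterene.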
Assay [10] can be described thus: qHTS assay to test for compound auto fluorescence at 590 nm (red) in HEK293 cells (AID 720679). In short, it runs like this:
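Red autofluorescence, HEK293 cells: 2,000 cells/well; attach 4-5 hr 37C; add 23 nL cpd or DMSO; incubate o/n 37C 5% CO2; read Ex540/Em590; Rose Bengal sodium reference.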

Assay [11] is described as follows: qHTS assay to test for compound auto fluorescence at 535 nm (green) in HEK293 cells (AID 720680).
The nature of assay [12]: qHTS assay to test for compound auto fluorescence at 460 nm (blue) in HEK293 cell free culture (AID 720681). In short, it runs like this: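 Blue fluorescence (Ex 405/Em 460 nm, triamterene-equivalent) was read immediately after pin transfer of compound or DMSO into medium (DMEM, 10% FBS) without cells.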
Assay [13] in a line: qHTS assay to test for compound auto fluorescence at 535 nm (green) in HEK293 cell free culture (AID 720682). In short, it runs like this:
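Intrinsic compound fluorescence is measured in culture medium containing 10% FBS, with excitation at 485 nm and detection at 535 nm, referenced to fluorescein.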

Assay [14] can be described thus: qHTS assay to test for compound auto fluorescence at 590 nm (red) in HEK293 cell free culture (AID 720683). The gist of the method:
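Red-channel autofluorescence of compounds in culture medium (DMEM, 10% FBS), no cells, measured at 540/590 nm. Rose Bengal sodium is the reference fluorophore for equivalence.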

A short description of assay [15]: qHTS assay to test for compound auto fluorescence at 590 nm (red) in HepG2 cell free culture (AID 720684). In short, it runs like this:
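Steps: dispense MEM/10% FBS medium, no cells; pin compound or DMSO vehicle; read red channel, Ex/Em 540/590 nm. Output given as Rose Bengal sodium equivalents.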

A short description of assay [16]: qHTS assay to test for compound auto fluorescence at 460 nm (blue) in HepG2 cell free culture (AID 720685). The gist of the method:
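Compound (23 nL) or DMSO pinned into cell-free MEM with 10% FBS; blue fluorescence read at 405/460 nm excitation/emission, expressed as auto-fluorescence equivalency to triamterene.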

Assay [17] is described as follows: qHTS assay to test for compound auto fluorescence at 460 nm (blue) in HepG2 cells (AID 720687). In short, it runs like this:
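Blue-channel autofluorescence (Ex/Em 405/460 nm, triamterene-equivalent) was measured after 1 hr compound exposure at 37 C, 5% CO2. Cells were HepG2, plated overnight at 37 C in MEM plus 10% FBS.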

Assay [18] has as its target Glucocorticoid receptor (Homo sapiens) (UniProt P04150). Nature of the assay: qHTS assay to identify small molecule agonists of the glucocorticoid receptor (GR) signaling pathway (AID 720691; active = well fitted activation curve with a large enough effect in the signal ratio in the repeat runs, not every such curve was filed as active; the % refers to the signal ratio). In short, it runs like this:
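Agonist mode in a HeLa line carrying a GRE-controlled beta-lactamase reporter. Compounds act for 18 h at 37 C before a 2 h room-temperature FRET substrate step and fluorescence reading.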

Assay [19] has the same target. The assay can be described thus: qHTS assay to identify small molecule antagonists of the glucocorticoid receptor (GR) signaling pathway (AID 720692; active = well fitted inhibition curve with a large enough effect in the signal ratio in the repeat runs, not every such curve was filed as active; the % refers to the signal ratio; note: potency is the fitted concentration of half-maximal effect). The gist of the method:
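Cells plated, rested 4 h at 37 C/5% CO2; compounds in DMSO pin-transferred; dexamethasone added to 5 nM final; 18 h at 37 C; B/G FRET substrate added, 2 h room temperature; fluorescence measured.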

A short description of assay [20]: qHTS assay to test for compound auto fluorescence at 535 nm (green) in HepG2 cell free culture (AID 720686).

Several values for one entry are separate records, joined by “and”; a condition that tells them apart may be missing. Equal entries are not always repeated. Results filed as inconclusive are left out. More than one record can exist for a structure, and the calls need not agree. Activity calls are given as the source filed them. Unless noted, calls come from the whole dose curve; as a rule, active = well fitted curve in the direction sought with a large enough effect in the repeat runs; inconclusive = weak or mixed curves; inactive = no such curve, though single readings can be large; an effect the other way counts as inactive or inconclusive.

Sequence of Glucocorticoid receptor (Homo sapiens) (P04150 whole entry, looked up): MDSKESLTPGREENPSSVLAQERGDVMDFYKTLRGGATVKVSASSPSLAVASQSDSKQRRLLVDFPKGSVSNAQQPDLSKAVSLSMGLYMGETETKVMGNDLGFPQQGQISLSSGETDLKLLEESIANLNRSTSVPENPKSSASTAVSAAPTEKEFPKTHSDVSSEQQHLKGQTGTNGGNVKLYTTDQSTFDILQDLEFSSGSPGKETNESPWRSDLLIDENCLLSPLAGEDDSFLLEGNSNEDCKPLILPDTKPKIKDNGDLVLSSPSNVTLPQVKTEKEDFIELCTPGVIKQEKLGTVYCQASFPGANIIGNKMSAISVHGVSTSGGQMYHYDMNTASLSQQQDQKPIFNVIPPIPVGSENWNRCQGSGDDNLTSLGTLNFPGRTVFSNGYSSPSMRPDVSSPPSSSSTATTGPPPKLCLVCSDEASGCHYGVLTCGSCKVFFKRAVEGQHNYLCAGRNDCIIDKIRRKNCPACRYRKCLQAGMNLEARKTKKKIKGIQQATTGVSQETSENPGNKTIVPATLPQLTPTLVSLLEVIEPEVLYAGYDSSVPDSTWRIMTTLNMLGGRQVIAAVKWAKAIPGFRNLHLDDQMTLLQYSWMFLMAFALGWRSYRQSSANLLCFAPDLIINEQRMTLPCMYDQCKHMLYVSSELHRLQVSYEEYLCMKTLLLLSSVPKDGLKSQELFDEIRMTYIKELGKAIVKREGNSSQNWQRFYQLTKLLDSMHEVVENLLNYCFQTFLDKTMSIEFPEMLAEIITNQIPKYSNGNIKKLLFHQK

As for `Oc1ccc(Cl)cc1Cl`, the Potency entry in assay [1], in assay [2], in assay [3], in assay [4], in [5] and in [9] was “inactive” throughout. Also, the Potency result in assay [12], in assay [16], in assay [17] and in assay [19] was “inactive” in each case. The Potency in [6] was 30.4 µM (active) and 27.3 µM (active). For the same compound, the compound was classed as inactive in assay [7], in [8], in [10], in assay [11], in assay [13] and in [14]. The result in assay [15] and in assay [18] was inactive.
With `COP(=S)(OC)Oc1ccc(S(=O)(=O)N(C)C)cc1`, the Potency result in assay [1], in [2], in [3], in assay [4], in assay [5] and in assay [9] was “inactive” in each case. Also, the Potency entry in assay [12], in assay [16], in assay [17] and in assay [19] was “inactive” each time. Also, the compound was classed as inactive in assay [7], in assay [8], in [10], in assay [11], in assay [13] and in [14]. The outcome in [15] and in assay [18] was inactive.
For the compound `CC(C)Nc1ccc(Nc2ccccc2)cc1`, the Potency is 26.6 µM (active) and 68.3 µM (active) and 30.6 µM (active) in assay [1]; 23.7 µM (active) and inactive in assay [3]; 21.1 µM (active) and 60.9 µM (active) and 61.1 µM (active) in assay [6]. The Potency entry in assay [2], in assay [4], in assay [9], in [12], in [16] and in assay [17] was “inactive” in each case. Besides, the compound was classed as inactive in assay [7], in [8], in [10], in assay [11], in assay [13] and in assay [14]. The result in assay [15], in [20] and in assay [18] was inactive.
Regarding `Cc1ccc([N+](=O)[O-])cc1`, the Potency entry in assay [1], in assay [2], in assay [3], in assay [4], in [5] and in assay [6] was “inactive” each time. The Potency result in [9], in assay [12], in assay [16], in assay [17] and in [19] was “inactive” throughout. Further, the result in assay [7], in assay [8], in [10], in assay [11], in [13] and in assay [14] was inactive. The result in assay [15] and in [18] was inactive.
Regarding `CCCCSP(=O)(SCCCC)SCCCC`, the Potency entry in [1], in [2], in assay [3], in assay [4], in assay [9] and in assay [12] was “inactive” throughout. Moreover, the Potency result in [16], in [17] and in [19] was “inactive” throughout. For the same compound, the outcome in assay [7], in assay [8], in assay [10], in [11], in assay [13] and in [14] was inactive. Further, the compound was called inactive in assay [15] and in assay [18].
As to `OC(c1ccc(Cl)cc1)(c1cncnc1)c1ccccc1Cl` (configuration not stated), the Potency result in assay [1], in [2], in assay [3], in assay [4], in [9] and in assay [12] was “inactive” throughout. Besides, the Potency entry in assay [16] and in [17] was “inactive” in each case. For the same compound, the Potency is 49.4 µM (active) and 30.6 µM (active) in [6]; 49 µM (active) in [19]. Also, the call in [7], in [8], in assay [10], in [11], in [13] and in assay [14] was inactive. The compound was classed as inactive in assay [15], in [20] and in assay [18].
As for `Cc1cc(Cl)ccc1N=CN(C)C`, the Potency entry in [2], in assay [3], in assay [4], in [5], in [6] and in [9] was “inactive” throughout. Also, the Potency result in [12], in assay [16] and in assay [17] was “inactive” in each case. Further, the compound was called inactive in assay [7], in assay [8], in assay [10], in assay [11], in assay [13] and in [14]. For the same compound, the result in [15] and in assay [20] was inactive.
